Assay results as given in PubChem BioAssay (NCATS).
Inconclusive results are not listed. Active and inactive are the calls of the source. The call rests on the fitted dose curve; in most records, active means well fitted cell-killing curve with a large enough effect; inconclusive means small, poorly fitted or top-dose-only effect; inactive means flat fitted curve, though single readings scatter.

Key:
[1] = Cell Viability - LYMP2-013 (AID 970); further: series mostly up to about 92 µM; nearly all actives have a fitted effect of over 55% in size
Summary of the method: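 qHTS; 2500 lymphoblastoid cells/well; 5 hr 37 C settle; cpd 24 hr 37 C; CellTiter-Glo, 30 min RT; luminescence. AC50 = Hill fit.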

[2] = Cell Viability - LYMP2-015 (AID 971); further: nearly all actives have a fitted effect of over 55% in size
Summary of the method: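 Luminescent ATP read-out (CellTiter-Glo) served as the viability measure after lymphoblastoid cells were exposed to compounds for 24 hours at 37 C. Concentration-response data were fitted with the Hill equation to give AC50.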

[3] = Cell Viability - LYMP2-017 (AID 972); further: series mostly up to about 92 µM; nearly all actives have a fitted effect of over 55% in size
Summary of the method: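 2500 cells/well, 5 h 37 C; cpd 24 h 37 C in complete medium; CellTiter-Glo, 30 min RT; luminescence (ATP). AC50 via Hill fit, qHTS.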

[4] = Cell Viability - LYMP2-019 (AID 973); further: nearly all actives have a fitted effect of over 55% in size
Summary of the method: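 Luminescent ATP read-out (CellTiter-Glo, 30 min room temperature) served as the viability measure after 24 hr treatment of lymphoblastoid cells at 37 C. Concentration-response data were fitted to the Hill equation for AC50.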

[5] = Cell Viability - LYMP2-021 (AID 974)
From the text: NIH Chemical Genomics Center [NCGC]
NIH Molecular Libraries Screening Centers Network [MLSCN]
National Institutes of Environmental Health Sciences [NIEHS]
National Toxicology Program [NTP]
We have developed a 1536-well cell-based assay for quantitative high throughput screening (qHTS) against a number of cell lines to determine in vitro cytotoxicity of small molecules. This particular assay uses a human lymphoblastoid cell line (LYMP2-021) purchased from Coriell Institute for Medical Research.
NCGC Assay Protocol Summary:
The CellTiter-Glo luminescent cell viability assay (Promega) is a homogeneous method to measure the number of viable cells in culture. The end point readout of this assay is based on quantitation of intracellular ATP, an indicator of metabolic activity, using the luciferase reaction. […]
Using the CellTiter-Glo luminescent cell viability assay, the amount of cellular ATP was measured in the lymphoblastoid cell line with complete culture medium following compound treatment for 24 hours. […] Library compounds were measured for their ability to cause acute toxicity in the cell line, as reflected by a decrease in intracellular ATP levels, in a concentration-dependent manner. […] AC50 values were determined from concentration-response data modeled with the standard Hill equation. […]
8. Detection; Luminescence; Viewlux plate reader […]

[6] = Cell Viability - LYMP2-023 (AID 975)
Summary of the method: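 2500 cells/well, 5 hr 37 C; cpd 24 hr 37 C; CellTiter-Glo, 30 min RT; luminescence. qHTS conc-response, Hill fit -> AC50. Pos ctrl tetraoctylammonium bromide.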

[7] = Cell Viability - LYMP2-025 (AID 976); further: series mostly up to about 92 µM
Summary of the method: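 Seed 2500 LYMP2-025 cells/well; 5 hr at 37 C; add compound; 24 hr at 37 C; add CellTiter-Glo; 30 min RT; read luminescence. AC50 from Hill-modelled concentration-response.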

[8] = Cell Viability - LYMP2-002 (AID 977); further: series mostly up to about 92 µM
Summary of the method: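 Luminescent ATP readout (CellTiter-Glo, 30 min room temperature) after 24 h compound exposure at 37 C of a human lymphoblastoid line, 2500 cells/well. AC50 values derived by standard Hill fitting of qHTS concentration-response data.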

[9] = Cell Viability - LYMP2-006 (AID 978); further: series mostly up to about 92 µM; nearly all actives have a fitted effect of over 60% in size
Summary of the method: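 Potency values are Hill-fit AC50s for decreases in intracellular ATP (CellTiter-Glo luminescence). LYMP2-006 lymphoblastoid cells, 2500 per well, were exposed to compound in complete culture medium for 24 hr at 37 C.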

[10] = Cell Viability - LYMP2-007 (AID 979);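 further: cells exposed to compound for 24 h before reading; nearly all actives have a fitted effect of over 60% in size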
Summary of the method: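 Luminescent ATP signal (CellTiter-Glo) serves as the viability read-out after 24 hr compound treatment of lymphoblastoid cells in complete medium at 37 C. Concentration-response data were fitted to the Hill equation to give AC50 values.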

Measured: outcome

COc1ccc(CCC(=O)c2c(O)cc(O[C@@H]3O[C@H](CO)[C@@H](O)[C@H](O)[C@H]3O[C@@H]3O[C@@H](C)[C@H](O)[C@@H](O)[C@H]3O)cc2O)cc1O
inactive: [1] | [2] | [3] | [4] | [5] | [6] | [7] | [8] | [9] | [10]

C=C1C[C@]23C[C@@]1(O)CC[C@H]2[C@@]12C=C[C@H](O)[C@@](C)(C(=O)O1)[C@H]2[C@@H]3C(=O)O
inactive: [1] | [2] | [3] | [4] | [5] | [6] | [8] | [9] | [10]
